Only some compounds are listed: those with a hit (about 14% of all), similar ones and a draw of the others.
Pf growth 96h: inhibits malaria parasite growth, 96 h; P. falciparum luciferase reporter growth, 96 h; Potency, µM (titrated, usually from 28.7 µM), inactives show at the highest dose activity change, negative = inhibition, usual class: inhibitors; 320,000 compounds, 6.9% hits; AID 504834; also: potency is read from the fitted curve at half-maximal effect
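P. falciparum expressing integrated firefly luciferase grown in erythrocytes (2% hematocrit, 0.05% parasitemia final) with compounds for 96 hours at 37 C, 5% CO2. Growth inhibition read as loss of luminescence after adding luciferase detection reagent.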
Sm TGR block: S. mansoni TGR enzyme inhibition; Q962Y6; purified TGR, DTNB reduction, TNB absorbance 405 nm; Potency, µM (titrated, usually from 114 µM), for the others: at the top dose activity change, negative = inhibition, usual class: inhibitors; 360,000 compounds, 3% hits; also: potency is read from the fitted curve at half-maximal effect; nearly all actives have a fitted effect of over 60% in size
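First, TGR (20 nM dispensed) and NADPH were mixed with compound. Second, a 15 min room-temperature incubation followed. Third, further NADPH and then DTNB were added to start the reaction. Finally, TNB absorbance was monitored kinetically.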
HCMV inh: blocks human cytomegalovirus replication. HFF cells, HCMV-luciferase reporter, 72 h; stronger effect = lower value. activity change, negative = inhibition, % at 57.5 µM. 410,000 compounds, 4.5% hits. AID 1259415; in the data active = activity change below about -60%; inconclusive = no clear call, values can overlap the other calls; inactive = above about -39%
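Cell-based, HFFs, 1000 cells/well, 16 h 37C; cpds in DMSO + HCMV-luc, MOI 1 PFU/cell; 72 h 37C; OneGlo luminescence after 5 min RT; norm. to buffer vs Salinomycin 10uM.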
Giardia FBPA inh: blocks Giardia fructose-bisphosphate aldolase activity | purified Giardia FBPA | Potency, µM (titrated, usually from 59.6 µM), for inactives: at the highest dose activity, negative = inhibition, usual class: inhibitors | 290,000 compounds, 0.71% hits; also: potency is read from the fitted curve at half-maximal effect; nearly all actives have a fitted effect of over 55% in size
Target sequence (A8B2U2 whole entry, looked up): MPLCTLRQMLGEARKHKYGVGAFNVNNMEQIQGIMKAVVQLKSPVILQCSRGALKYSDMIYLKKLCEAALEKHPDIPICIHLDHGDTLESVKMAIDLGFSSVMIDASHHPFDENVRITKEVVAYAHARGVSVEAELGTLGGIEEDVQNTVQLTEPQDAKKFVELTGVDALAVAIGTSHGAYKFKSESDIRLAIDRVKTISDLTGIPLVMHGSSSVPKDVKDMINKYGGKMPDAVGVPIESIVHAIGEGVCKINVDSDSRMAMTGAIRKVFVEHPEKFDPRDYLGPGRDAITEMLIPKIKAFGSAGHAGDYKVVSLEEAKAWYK
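Giardia FBPA (40 nM reagent) was preincubated 10 min at RT with compound (up to 57.5 uM final), then substrate plus GAPDH/TPI/NAD/arsenate coupling system with diaphorase/resazurin was added; resorufin fluorescence (525/598 nm) was read after 20 min.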
Pf growth 48h: P. falciparum growth inhibition at 48 hours (one generation); AID 504832; Potency, µM (top dose mostly 28.7 µM), for inactives: top-dose activity change, negative = inhibition, usual class: inhibitors; P. falciparum luciferase growth in erythrocytes, 48 h; 310,000 compounds, 5.9% hits; also: potency is read from the fitted curve at half-maximal effect
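First compound was added to culture medium, then infected red cells at 0.1% parasitemia and 2% hematocrit (final). After incubation at 37 C under 5% CO2, luciferase detection reagent was dispensed and light output recorded.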
The depositor's hits bear a star; ? = inconclusive; . = not tested or not shown; [ ] = remark or other dose. Unless noted, calls follow the shape of the dose curve; as a rule, active = well fitted curve in the direction sought with a large enough effect; inconclusive = small, poorly fitted or top-dose-only effect, or another doubt; inactive = no such curve, though single readings can be large; an effect the other way counts as inactive or inconclusive. % is scaled to controls: 0 for no effect and ±100 for the full control effect.

SMILES	Pf growth 96h	Sm TGR block	HCMV inh	Giardia FBPA inh	Pf growth 48h
CC(C)(C)OC(=O)NCCCCc1cn(CC(=O)N2CCN(C(=O)OC(C)(C)C)CC2)nn1	9%	-9%	-80*	5%	2%
O=C1CCC[C@H]2[C@@H](Cc3ccccc3)[C@@H](NS(=O)(=O)c3cc(Cl)cc(Cl)c3)CC[C@]23CCCN13	.	.	28	.	.
COc1ccc(C2=NN(C(=O)CCC(=O)O)C(c3ccc(OC)c(OC)c3)C2)cc1 (stereo not given)	12µM*	22µM*	-102*	12%	-1%
CC1=C(C(=O)N2CCCCCC2)CC(CC(=O)NCCN2CCOCC2)C(=O)N1Cc1ccc(C(C)(C)C)cc1 (stereo not given)	.	.	-5	.	.
COC(=O)c1c(C)sc(-c2c(-c3cccc(OC)c3)[nH]c3c2c(=O)[nH]c(=O)n3C)c1O	.	-5%	-5	.	.
Nc1cc(OCC(F)(F)F)cc([N+](=O)[O-])c1	19%	-3%	-10	14%	23%
CN(C)C(=O)C12CCC(C)(c3nc4ccccc4nc31)C2(C)C (stereo not given)	2.6µM*	-5%	23	-2%	-26%
CC(C)Oc1ccc(CNC(=O)C2COc3ccccc3C2)cc1 (stereo not given)	.	0%	41	.	.
Cc1cc(=O)c(C(=O)c2ccccc2)c(C)o1	.	.	-1	.	.
COc1ccc(CN2CCN(C(=O)CCC(=O)Nc3nnc(C4CCCCC4)s3)CC2)cc1F	12µM*	-12%	-73*	.	-27%
O=C(Cc1ccccc1[N+](=O)[O-])c1ccccc1	.	.	-6	.	.
Cc1ccccc1-c1cc(C(=O)NCc2ccco2)n(CC2CC(c3cccnc3)=NO2)n1 (stereo not given)	?	18µM*	2	.	?
CCc1ccc(-c2nc(CS(=O)CC(=O)NCCc3ccccc3)c(C)o2)cc1 (stereo not given)	?	10µM*	10	.	22%
CCOc1cccc2cc(C(=O)NCc3cccnc3)c(=O)oc12	2.3µM*	6%	-1	-3%	18%
O=C(c1ccc(Cn2c(=O)[nH]c3ccccc3c2=O)cc1)N1CCN(c2ccccn2)CC1	3%	-5%	10	1%	?
COC(=O)C1=C(C)N(Cc2cccc(C(F)(F)F)c2)C(=NCC2CC2)NC1c1cccc(C(F)(F)F)c1 (stereo not given)	.	.	-85*	.	.
CCc1nc(C)ccc1OCC(=O)N1CCc2c([nH]c3ccccc23)C1c1ccccn1 (stereo not given)	8%	2%	-24	-22%	2%
Clc1ccc(-n2nnnc2Sc2ncnc3sccc23)cc1	.	.	-81*	.	.
COc1cccc(-c2ccc3ncnc(N(C)C)c3c2)c1	.	.	.	-1%	.
C#CCN1CCc2onc(-c3ccc(Br)cc3)c2C1=O	.	.	-30	.	.
CC1(C)CC(=O)C(CS(=O)(=O)c2ccccc2)=C(O)C1	15%	1µM*	24	.	?
CC(C)(C)NC(=O)NC(=O)CN1CCCCCCC1	-11%	-24%	-8	-2%	24%
Cc1cc(C(=O)N(NC(=O)C(C)C)c2ccccc2)cs1	8.3µM*	-6%	-33	4%	-12%
C=CCn1c(O)c(N=NC(=S)Nc2ccccc2C)c2cc(S(=O)(=O)N3CCOCC3)ccc21	13µM*	0%	-74*	-6%	2.9µM*
COc1ccc(CNS(=O)(=O)NCc2ccccc2)cc1OC	2%	4%	-18	7%	-16%
SMILES	Pf growth 96h	Sm TGR block	HCMV inh	Giardia FBPA inh	Pf growth 48h
CC(C)(C)c1cc(NC(=O)Nc2ccc(Br)cc2Cl)no1	13µM*	-7%	?	-8%	-27%
Cc1ccc(NC(=O)c2cccc(S(=O)(=O)N3CCN(c4ccccc4)CC3)c2)nc1	?	5%	-85*	.	?
O=C(OCn1ncc(Cl)c(Cl)c1=O)c1ccc(C(F)(F)F)cc1	18%	0%	-86*	6%	31%
CCc1ccc2[nH]c(=O)c(CN(CC3CCCO3)C(=S)NCc3ccco3)cc2c1 (stereo not given)	?	-20%	-19	-14%	?
C/C(=N\NC(=O)c1ccc(Cl)cc1)c1ccc(N2CCOCC2)cc1	-4%	0%	46	-1%	-3%
O=C(CCc1nnc2ccc(N3CCC4(CC3)OCCO4)nn12)NCc1ccc(F)cc1	-12%	-9%	-8	1%	-10%
CC(C)CC(=O)Nc1nnc(SCC(=O)NC2CCCC2)s1	.	.	4	.	.
COc1ccc(C(=O)c2c(C)c3cc(C)ccc3n2CC(O)CN2CCOCC2)cc1 (stereo not given)	12µM*	4%	9	-12%	?
Cc1cccc(NC(=O)CSCc2nc3c(nnn3Cc3ccc(F)cc3)c(=O)[nH]2)c1C	-29%	0%[57.1 µM]	?	3%	5%
O=c1c(Cl)c(NCc2ccccc2)cnn1C12CC3CC(CC(C3)C1)C2	10µM*	0%	-61*	1%	?
CC(C)OCCCn1c(SCc2ccccc2C#N)nc2c(sc3ccccc32)c1=O	.	5%	-3	.	.
COc1cccc(=O)c2c(C)n(-c3cc(C)cc(C)c3)c(C)c12	2.6µM*	0%	-6	0%	3.3µM*
O=c1c(-c2cc(F)cc(F)c2)nc2cnc(N3CCOCC3)nc2n1-c1ccccc1	.	.	.	0%	.
Cc1cc(C)cc(OC(=O)c2cccnc2)c1	?	4%	-8	-1%	-13%
C#CCCCO/N=C1/C[C@@H](O)[C@@H](O)[C@@H]2[C@@H]3C(=O)N(c4cccc(Oc5ccccc5)c4)C(=O)[C@H]3CC[C@H]12	.	.	.	0%[12.9 µM]	.
O=S(=O)(c1cccc(NC(=S)Nc2ccc(Br)cc2Cl)c1)N1CCOCC1	59%	14µM*	-10	-9%	?
Cc1ccc(S(=O)(=O)NCC2(c3ccccc3)CCN(C)CC2)cc1	?	0%	75	5%	-8%
COc1ccc2c(c1)OC[C@H]1[C@H]2N2C(=O)CN(CCc3c[nH]c4ccccc34)C(=O)[C@@]2(C)[C@H]1c1ccccc1	4.7µM*	4%	-7	.	12µM*
CCOC(=O)c1ccc(N2CCN(C(C)=O)CC2)c(NC(=O)c2cccnc2)c1	23%	.	-40	0%	4%
COc1ccc(/C=C/C(=O)c2ccc(O)cc2)cc1CN1CCOCC1	-18%	-7%	?	2%	?
CCSc1nc(-c2ccccc2OC)nc2c1Cc1c(CO)cnc(C)c1O2	.	-5%	-35	.	.
Cc1ccc(-c2nc3c4ccccc4ccn3c2CN2CCCCC2)cc1	-14%	0%	19	-11%	9.3µM*
CCc1ccc(-c2nc(CS(=O)CC(=O)NCCN3CCCCCC3)c(C)o2)cc1 (stereo not given)	-5%	?	?	-19%	13%
O=C(C1CCN(C2CCN(Cc3ccsc3)CC2)CC1)N1CCOCC1	?	6%	4	.	-4%
NS(=O)(=O)c1ccc(CCNC(=O)CNC(=O)COc2ccccc2)cc1	-6%	-9%	-7	-5%	32%
Brc1ccc2nc(C3CCCCC3)c(CC3CCCCC3)n2c1	.	.	-26	.	.
COc1ccc(-c2csc(NC(=S)NC(=O)/C=C/c3ccco3)n2)cc1OC	32%	-6%	-8	-7%	4%
Cc1noc(C)c1C(=O)N1CCC2(CCN(Cc3ccccc3)CC2)CC1	.	.	.	6%	.
